The results in this text go back to the supplement of paper PMC11417369.

± gives the standard deviation of the averaged measurements. The full ranking holds about 25,000 sequences; the median of “ln(normalized median fluorescence intensity)” is about 10, and the highest 2% start at about 12. Only a selection was taken, and the highest values are over-represented in it overall.

For the assay, the system named is PfAP2-G AP2 domain (GST-tagged). As to the kind of experiment: gcPBM binding intensity (ln(normalized median fluorescence intensity)); higher = stronger DNA binding. Summed up: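 The binding buffer was 1× PBS containing 1% milk, 0.2 mg/ml BSA, 0.5% salmon testes DNA and 0.03% Triton X-100. In it, GST-tagged P. falciparum DNA-binding domains expressed in E. coli were applied for 1 h to an Agilent 4 × 180k array of primer-extended double-stranded 36-bp intergenic genomic probes plus negative controls. Binding intensity, read with Alexa488 anti-GST antibody and a 488 nm scan, is the highest Masliner-normalised natural-log median intensity across replicate spots of either probe orientation.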
As to “CGTTACACAAAAATATGTACATATATACATATATAT [XGTACX_site4631]”, the “gcPBM binding intensity (ln)” value was found to be 11.1 ± 0.64.
With “GTTTATGTATTATTATGTACGTATCATAATATATAT [XGTACX_site2385]”, the “gcPBM binding intensity (ln)” value came to 11.5 ± 0.82.
Consider ATGTTCTTATTATTGGTGCAAGAATACACAAGAAAA, for which the “gcPBM binding intensity (ln)” value amounted to 10.4 ± 0.45.
For the sequence “AAATGTTAATAAAGGTGTACACAAAATAAAAAAAAT [XGTACX_site463]”, the “gcPBM binding intensity (ln)” value came to 11.7 ± 0.71.
Regarding “ACAATATGCAAAAAGTGTACACATTCATTTATATAA [XGTACX_site1061]”, the “gcPBM binding intensity (ln)” value amounted to 11.7 ± 0.86.
For “AATAATCATTTTCATAGTACGTATGATTAGAAAAAA [XGTACX_site2589]”, the “gcPBM binding intensity (ln)” value came out at 11 ± 0.66.
“TATTTTATATGATAGGTGCATTTTTTTTTTTTTTTT [GTGCAC_site9757]”: the “gcPBM binding intensity (ln)” value was 10.4 ± 0.48.
As to “AAGAAAAATTTAAACTGTACTTGTTTTCCAATGAAC [XGTACX_site4443]”, the “gcPBM binding intensity (ln)” value was 11.4 ± 1.
As for “GTTATTAAAAACGGGTGTACACATATATAAATATAT [XGTACX_site1234]”, the “gcPBM binding intensity (ln)” value is 11.6 ± 0.86.
As to “TAAAACATATATACAAGTACACAAAGGATATATATA [XGTACX_site3710]”, the “gcPBM binding intensity (ln)” value worked out at 11.4 ± 0.95.
As for “ACATATATATATATGTGTACATATTTATACAACAAT [XGTACX_site6660]”, the figure is 11.6 ± 0.78; as for “TGCACAAAATTATGCACACACCTAAAATTAATTTTT [CACACA_site5596]”, 10.2 ± 0.21; as for “AATATATATTTGTGTACACATTATATATATATATAT [CACACA_site6103]”, 11.9 ± 1.1.
Take “GGTTCATTAAAGTGTACACATAAATACCGTAACATT [CACACA_site6002]”: the “gcPBM binding intensity (ln)” value came out at 11.9 ± 1.
For “TGACATATAAAATATTCACACACAAGTTATAGTTCT [CACACA_site9209]”, the “gcPBM binding intensity (ln)” value turned out to be 9.74 ± 0.11.
The result for “ATGTGATATAAGTACACACACATATGTATTTATAAC [CACACA_site6942]” reads 11.5 ± 0.8; that for “ACAAAATTTACAAAATGTACAAAATTTACAAAATAT [XGTACX_site3542]”, 10.8 ± 0.49.
With “TTTTTGTATTCTACCTTAACAATCTTAAAGATTTTT [CACACA_negctrl_site1157]”, the “gcPBM binding intensity (ln)” value amounted to 9.97 ± 0.11.
As to “TATGTGCATATAAACTCACACATTGTATATTACATG [CACACA_site6106]”, the “gcPBM binding intensity (ln)” value is 10.14 ± 0.035.
“GCGTAATCTATTTGCACACTTATTTGTTCTTAAAAA [CACACA_site672]”: the “gcPBM binding intensity (ln)” value worked out at 10.2 ± 0.14.
Take “TATGATATAATTATGTGTACACAATTTTTTTTTTTT [XGTACX_site1084]”: the “gcPBM binding intensity (ln)” value was determined as 11.6 ± 0.8.
Consider “ATAAGTAATATAATATGTACATATATATATATATAT [XGTACX_site3818]”, for which the “gcPBM binding intensity (ln)” value amounted to 11.2 ± 0.5.
Regarding “ATCCTTTATTTTTTTTGTACATAAAAATAACTCGAG [XGTACX_site3885]”, the “gcPBM binding intensity (ln)” value turned out to be 11.1 ± 0.62.
Take “TATATATATTTATACACACAAACATAATACTACTTA [CACACA_site2022]”: the “gcPBM binding intensity (ln)” value came to 10.3 ± 0.22.
The result for “ATGGTATCTTTTAGAAGTACATCATGATAATAATTT [XGTACX_site5544]” reads 11.7 ± 0.91; that for “AATAATATTTAATACGCACACAATAATAATATAAAA [CACACA_site1763]”, 10.4 ± 0.32; that for “TTACTTAAGAAACACACACACAAAAAAAAAAAAAAA [CACACA_site946]”, 9.91 ± 0.54.
“TTTTTAATCCTTTGCGCATGTAAAATTATATATTTT [TGCATGCA_site306]”: the “gcPBM binding intensity (ln)” value is 10.1 ± 0.11.
As for “ATATATATAATAAATACACACATTTATATAGATAAA [CACACA_site3254]”, the figure is 9.925 ± 0.092; as for “TTTCCTGGTCAAGGGGTTACGGTTACGTCCTCTTGC [CACACA_negctrl_site856]”, 10.7 ± 0.49.
As for “TACAGACATACATACACACATACATACAGACATACA [CACACA_site1941]”, the figure is 10.1 ± 0.3; as for “ACATTAAAAAAAAAATGTACATAAATATTTTTCCTT [XGTACX_site4361]”, 11.1 ± 0.59.
“TTATTTTTTTTGTGTTGTACAATTTATTACTACTAA [XGTACX_site346]”: the “gcPBM binding intensity (ln)” value was found to be 11.3 ± 0.82.
For “CTATACATATTATATAGTACTTTATTATTATGACTA [XGTACX_site1382]”, the “gcPBM binding intensity (ln)” value came out at 10.8 ± 0.45.
For “TTATGATATATTTGTTGTACGCTTTTTTTATGAACT [XGTACX_site573]”, the “gcPBM binding intensity (ln)” value was found to be 11.8 ± 1.1.
Turning to “AATTTACACGTACGTGTACACACAAAAATATGTTTT [CACACA_site8242]”, the “gcPBM binding intensity (ln)” value is 11.8 ± 1.
Take “AAACAAAATGGTAACACACACATATATAAATATGTA [CACACA_site6994]”: the “gcPBM binding intensity (ln)” value stood at 10.2 ± 0.35.
On to “TTCATTAATGTGTAATGTACTTGTAATATGGGATTA [XGTACX_site3903]”, for which the “gcPBM binding intensity (ln)” value was 11.1 ± 0.82.
“GAATTATAAGAATAAACACACAAGCTTAAAAAAAAA [CACACA_site1204]”: the “gcPBM binding intensity (ln)” value is 9.74 ± 0.18.
With “TATAAATAAAAGTGTACACACATTAAAATCAAACGT [CACACA_site5316]”, the “gcPBM binding intensity (ln)” value is 11.7 ± 0.89.
Turning to “ATTTTTTTTTTTTTTTTGGGGGGGTATACTTTTAAA [CACACA_negctrl_site1020]”, the “gcPBM binding intensity (ln)” value was 11.9 ± 0.77.
With “TGTACAAATATGTACACACACACATATATATATATA [CACACA_site584]”, the “gcPBM binding intensity (ln)” value turned out to be 11.4 ± 0.91.
Take “TTCAAAGGGAAATTAACACACACATATATATATATA [CACACA_site8777]”: the “gcPBM binding intensity (ln)” value turned out to be 10.2 ± 0.67.
Regarding “AAATTTAGTAAAAAATGTACGTAAAATGTAAAATAT [XGTACX_site1314]”, the “gcPBM binding intensity (ln)” value was determined as 11.5 ± 0.73.
Regarding “ATATGATTAATTAAGTGTACGTATTTATAATTATAA [XGTACX_site5783]”, the “gcPBM binding intensity (ln)” value amounted to 11.7 ± 1.
